Results reported in PubChem BioAssay AID602163 (The Scripps Research Institute Molecular Screening Center, 2012).
Hit rate of the full screen: of about 360,000 compounds, about 1,100 (0.31%) were called active. No stated cut-off is given here; in the data, active means activation above about 7.5%; inactive means the rest. The full list was thinned out, with actives kept by preference.

test system: Methionine sulfoxide reductase A (Bos taurus); test: bovine MsrA enzyme activators, primary screen, biochemical, absorbance, HTS (AID 602163); settings: purified bovine MsrA, absorbance read-out; at 10.6 µM; active compounds read high;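 further: 0% = vehicle and 100% = reference activator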

activation, inactive:
O=C(COC(=O)CSc1nnc(-c2ccc(Cl)cc2)o1)Nc1cc(Cl)cc(Cl)c1 -3.64%
COc1ccc(C(CNC(=O)c2cccnc2SC)N2CCOCC2)cc1 (stereo not drawn) -1.39%
O=C(O)C1OC(C(=O)O)C2C1C(F)(F)C2(F)F (stereo not drawn) 0.7%
CCOc1ccccc1NC(=O)C1CCCN(C(=O)Nc2ccccc2)C1 (stereo not drawn) -2.87%
O=c1[nH]snc1-c1c(Cl)cccc1Cl -0.32%
COc1ccc(C(=O)OCC(=O)c2ccc(C)c(S(=O)(=O)N3CCOCC3)c2)cc1OC -4.43%
Nc1c(NCCc2ccccc2)c2ccccc2oc1=O -3.29%
O=C(Nc1ccc2c(c1)OCCO2)C(c1ccc(F)cc1)N1CCCCC1 (stereo not drawn) -9.07%
O=C(Nc1ccccc1)c1nnsc1S(=O)(=O)c1ccc(Cl)cc1 -11.8%
COc1ccc(NC(=O)CSc2nnnn2-c2cccc(OC)c2)cc1 -2.59%
Cc1ccc(NC(=O)C2CC2c2ccccc2)cc1 (stereo not drawn) 1.6%
CC1CCc2[nH]c3ccc(C(=O)N(C)CC(=O)Nc4cccc(F)c4)cc3c2C1 (stereo not drawn) -0.36%
CCN(/N=C/c1ccc(N(C)C)cc1)c1nc2ccccc2[nH]1 -3.63%
COc1ccc(S(=O)(=O)N2CCOCC2)cc1NC(=O)CC1CC2CCC1C2 (stereo not drawn) -3.8%
CC(C)Cn1cnc2c(SCc3ccc(Cl)cc3)nc(N)nc21 -1.84%
COc1ccccc1NC(=O)CSc1nnc(Cc2cccn2C)n1-c1ccc(F)cc1 -0.41%
O=C(O)C#Cc1cccc2ccccc12 -6.37%
O=C(Nc1c(Br)cc2c(c1Br)Cc1cc([N+](=O)[O-])ccc1-2)C(Cl)Cl -0.8%
CSc1ccc(CN(C)CC(=O)NCc2ccc(F)cc2)cc1 -2.54%
CCCCCCNC(=O)CSc1nccn1Cc1ccccc1 -3.24%
CCN(CC)C(=O)Cn1cc(S(=O)(=O)CC(=O)NCc2ccc3c(c2)OCO3)c2ccccc21 -1.14%
CC1=NNC(=O)C1CCC(=O)N/N=C\c1ccc(Cl)c(Cl)c1 (stereo not drawn) -2.03%
COc1cc(C)nc(N2CCCC(C(=O)NCC(C)C)C2)n1 (stereo not drawn) -8.78%
O=C(CN1C(=O)NC2(CCCC2)C1=O)OCCOc1ccc(F)cc1 -0.72%
CC1Oc2ccccc2N(Cc2cccnc2)C1=O (stereo not drawn) -2.41%
Cc1ccc(S(=O)(=O)N2CCC(C(=O)N3CCCCCCC3)CC2)cc1 -4.45%
Cc1cccc(NC(=O)Cn2c(=O)n(Cc3ccccc3)c(=O)c3c(C)c(C)sc32)c1 -2.33%
N=c1c2c3c(sc2ncn1CCCN1CCOCC1)CCCCC3 -6.06%
Cc1ccc2c(CC(=O)NCc3cccs3)coc2c1 -2.6%
C=C(C)C(=O)O[C@H]1C/C(C)=C\C(=O)/C=C(\C)[C@H](O)[C@@H]2OC(=O)C(=C)[C@@H]21 -5.09%
COc1cc(NC(=O)COC(=O)c2cnc(C)cn2)c(C)cc1[N+](=O)[O-] -4.41%
O=C(O)CC(CC(=O)N1CCOCC1)c1ccccc1 (stereo not drawn) -2.3%
O=C(c1ccco1)N1CCN(CCOc2ccccc2)CC1 -3.77%
CCOC(=O)Cc1csc(NC(=O)CSc2nnc(-c3cccnc3)n2Cc2ccco2)n1 -2.57%
COc1cccc(CNn2cn[nH]c2=S)c1OCc1ccccc1 -8.32%
Nn1c(SCC(=O)Nc2ccc3c(c2)CCC3)nnc1C1CC1 0.99%
C=CCn1c(SCC(=O)/C(C#N)=C(\C)N)nc2sc(C)c(C)c2c1=O -12.1%
O=C(Nc1ccc2c(c1)C(=O)OC2)Nc1cccc2ccccc12 -5.72%
COc1ccccc1CNC(=O)C1CCN(S(=O)(=O)c2ccc3c(c2)OCCO3)CC1 -2.2%
COCC(=O)Nc1c(I)c(C(=O)NCC(O)CO)c(I)c(C(=O)N(C)CC(O)CO)c1I (stereo not drawn) -1.2%
COc1ccccc1NC(=O)C1CCCN1S(=O)(=O)c1ccc(Cl)cc1 (stereo not drawn) -9.31%
COC(=O)C1(O)CC(C(C)C)=NN1C(=O)c1ccc(Cl)cc1 (stereo not drawn) -2.59%
Fc1ccccc1COc1ccccc1CNCc1ccncc1 -0.5%
COc1ccc(S(=O)(=O)N(C)C)cc1NC(=O)COC(=O)c1n[nH]c2ccccc12 -0.9%
Nc1ccc2[nH]c(=S)sc2c1 0.61%
CCN(C(=O)Cc1nc(N)n[nH]1)C1(C(=O)Nc2ccccc2)CCCCC1 -1.75%
O=C(COC(=O)c1n[nH]c2ccccc12)Nc1ccccc1Br -2.21%
CC1CCC2CCCCC2N1C(=O)c1cc([N+](=O)[O-])cc([N+](=O)[O-])c1 (stereo not drawn) -1.47%
CCN(CC(=O)Nc1ccccc1OC)C(=O)Cn1cnc2ccccc2c1=O -6.89%
CC(C)c1ccc(Nc2ncccc2C#N)cc1 -0.47%
Nc1ccn(C2CC(O)C(CO)O2)c(=O)n1 (stereo not drawn) -1.31%
COc1ccc(S(=O)(=O)NC(=O)C2(C)CCN2C(=O)COc2ccc(Cl)cc2)cc1 (stereo not drawn) -2.84%
Cc1nccn1CCCNC(=O)CC1C(=O)NCCN1Cc1ccc(Cl)c(F)c1 (stereo not drawn) -5.91%
CC(C)NC(=S)NN=C1CCCCCCCCCCC1 -2.24%
COc1ccc(CCNC(=O)CN2CCC(n3nnc4cc(F)ccc43)CC2)cc1OC -2.2%
Cc1cc(OCc2cc(C(=O)NCc3cc(C(C)C)no3)no2)cc(C)c1Cl -8.01%
CC1=NN(C(=O)Cc2ccc(C)cc2)C(O)(c2cccnc2)C1 (stereo not drawn) 0.86%
CCn1c(=S)[nH]c2sc3c(c2c1=O)CCCCC3 1.11%
COc1ccccc1CNC(=O)c1cc(-c2cc(F)ccc2OC)n[nH]1 1.13%
CN(C(=O)c1cccc(NC(=O)Cc2ccc(NC(=O)C3CCCN(C(=O)C4CC4)C3)cc2)c1)C1CC1 (stereo not drawn) -5.02%
CC(C)C[C@H]1CNC(=O)C(=O)N1C[C@@H]1CCCN1C[C@H](Cc1ccccc1)N1C[C@H](CC(C)C)N(CC2CCCCCC2)C(=O)C1=O -1.34%
COc1cc(C(=O)OCCCN2CCOCC2)cc(OC)c1OC -0.8%
COCc1cccc(-c2csc(C(O)c3ccc(F)cc3)n2)c1 (stereo not drawn) -2.06%
O=C(Nc1ccc(S(=O)(=O)Nc2ncccn2)cc1)C12CC3CC(CC(C3)C1)C2 -5.78%
COc1ccc(C(=O)OCC(=O)c2ccc(Cl)s2)c(OC)c1OC -1.71%
O=C1[C@@H]2C(Cc3ccc(O)cc3)NC3(C(=O)Nc4ccc(F)cc43)[C@@H]2C(=O)N1c1ccc(F)cc1 (stereo partly drawn) -1.38%
CC1(C)CC(=O)C(C=NCc2cccnc2)=C(O)C1 -1.39%
NC(=O)c1cc(-c2cccnc2)nc2ccc(Br)cc12 -2.46%
COc1ccc(S(=O)(=O)N2CCOCC2)cc1NC(=O)Cc1coc2cc(C)ccc12 -1.58%
COc1cc(F)c(C2=CC(=O)CC(C)(C)C2)cc1F -3.81%
NC(=O)NCCCC(=O)O 5.76%

activation, active:
Cc1ccc(S(=O)(=O)n2nc(OC(=O)C(C)(C)C)cc2N)cc1 19.7%
CC(=O)N(O)CCCCCNC(=O)CCC(=O)N(O)CCCCCNC(=O)CCC(=O)N(O)CCCCCNC(=O)CCC(=O)O 8.82%
O=C(c1ccco1)N1CCN(Cc2cccc(C(F)(F)F)c2)CC1 7.76%
CCOc1ccc2[nH]c(=S)sc2c1 8.43%
CCCCNC(=O)OC(C)CNC(=O)OC (stereo not drawn) 8.8%
Cc1noc(NS(=O)(=O)c2ccc(NC(=O)C34CCC(CC3)C4)cc2)c1C 7.83%
CCc1ccc(NC(=O)CSc2nnc(-c3cnccn3)n2Cc2ccco2)cc1 10.3%
O=C(O)/C=C/c1cn(Cc2ccccc2)nc1-c1cccs1 9.05%
COC(=O)CN1C(=O)C(O)=C(C(C)=O)C1c1ccc([N+](=O)[O-])cc1 (stereo not drawn) 8.27%
NC1=CC(=O)C(=O)c2cccnc21 15.2%
CN(C)S(=O)(=O)c1ccc(NC(=O)COC(=O)c2n[nH]c3ccccc23)cc1 14.2%
CN1c2ccc(C=O)c3c(C=O)ccc(c23)N(C)C1(C)C 9.27%
O=C1C(Sc2cccc(F)c2)=C[C@@]2(O)CC[C@@H](O)[C@]1(Sc1cccc(F)c1)[C@H]2O 11.4%
O=C(OCC(=O)N1CCN(c2ccccc2)CC1)c1ccc([N+](=O)[O-])s1 8.9%
COc1ccc(C(=O)COC(=O)c2ccc([N+](=O)[O-])s2)cc1OC 12.4%
COc1ccccc1-n1cn[nH]c1=S 9.25%
CCN(CC(=O)Nc1ccccc1OC)C(=O)CC1CC2CCC1C2 (stereo not drawn) 7.82%
